Results taken from PubChem BioAssay (Tox21).
Records with an inconclusive call do not appear. Active and inactive are the calls of the source. Unless noted, the call rests on the fitted dose curve; in most records, active means well fitted curve in the direction sought with a large enough effect in the repeat runs; inconclusive means weak or mixed curves; inactive means no such curve, though single readings can be large; an effect the other way counts as inactive or inconclusive. Where a SMILES comes first, the peptide text is derived from it. [ ]: non-standard residue; d: D form. pGlu = O=C1CC[C@@H](C(=O)O)N1

Key:
[1] = qHTS assay to identify small molecule agonists of H2AX (AID 1224845; active means well fitted activation curve with a large enough effect in the signal ratio in the repeat runs, not every such curve was filed as active; the % refers to the signal ratio)
Outline: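 Phospho-H2AX Ser139 measured by HTRF (ex 320 nm; em 665 and 620 nm) after 24 hr antibody incubation. Compounds, 15 concentrations, 0.76% DMSO, were applied to CHO-K1 cells for 3hr at 37C before lysis.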

[2] = qHTS assay to identify small molecule agonists of H2AX - cell viability counter screen (AID 1224847; calls by dose curve; further: top concentration of the series differs between compounds; nearly all actives have a fitted effect of over 30% in size)
Outline: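 We seed wild-type CHO-K1 cells overnight, treat them for 3 hr at 37C with compounds in 15-concentration series, and quantify remaining viability by CellTiter-Glo luminescence.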

[3] = qHTS assay to identify small molecule antagonists of the estrogen related receptor (ERR) signaling pathway from Tox21 library (AID 1224848); further: nearly all actives have a fitted effect of over 50% in size
Outline: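 ERR cell line, 2,000 cells/well. 6 h settle, then compound (DMSO) added; 18 h at 37 C; ONE-Glo luminescence after 30 min RT.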

[4] = qHTS assay to identify small molecule agonists of the estrogen related receptor (ERR) signaling pathway from Tox21 library (AID 1224849; calls by dose curve; further: nearly all actives have a fitted effect of over 15% in size)
Outline: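 Luminescent agonist read-out (One-Glo, 30-minute room-temperature incubation) following 18-hour compound treatment at 37 C of the ERR cell line, which had been plated 6 hours before dosing.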

[5] = qHTS RealTime-Glo MT Cell Viability Assay in HepG2 cells - 24 hour (AID 1224867); further: nearly all actives have a fitted effect of over 50% in size
Outline: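 Tox21 10K library screened in qHTS format on HepG2 cells carrying RealTime-Glo reagents. Compounds were added after a 5 h preincubation, and the luminescent signal from continuous culture was measured repeatedly during 40 h treatment.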

[6] = qHTS RealTime-Glo MT Cell Viability Assay in HEK293 cells - 32 hour (AID 1224868); further: nearly all actives have a fitted effect of over 50% in size; further: potency means the concentration at half of the fitted maximal effect; on activity change, negative = cytotoxic: top concentration of the series differs between compounds
Outline: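 Luminescence generated by NanoLuc from substrate produced by living HEK293 cells served as the viability signal. Each value reflects the reading at its stated time point during continuous 40 h compound exposure at 37 C.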

[7] = qHTS RealTime-Glo MT Cell Viability Assay in HepG2 cells - 40 hour (AID 1224870); further: nearly all actives have a fitted effect of over 50% in size; further: potency means the concentration at half of the fitted maximal effect
Outline: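 Real-time viability: cells seeded at 600 per well together with NanoLuc and cell-permeant prosubstrate, compounds added after 5 h incubation. Luminescence tracked at 0, 8, 16, 24, 32 and 40 h of exposure.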

[8] = qHTS assay to identify small molecule agonists of the hypoxia (HIF-1) signaling pathway (AID 1224846; active means well fitted activation curve with a large enough effect in the signal ratio in the repeat runs, not every such curve was filed as active; the % refers to the signal ratio)
Outline: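 Compounds added to ME-180 cells carrying hypoxia-response-element beta-lactamase reporter (0.5% dialyzed FBS, 5 h preplating), 17 h at 37C; agonist activity detected by CCF4-AM B/G FRET read-out.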

[9] = A CellTox Green Cytotoxicity Assay to monitor cytotoxicity in HEK293 cells - 0 hour (AID 1224869); further: nearly all actives have a fitted effect of over 50% in size
Outline: (§1)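 Fluorescence from a DNA-binding dye excluded by viable cells was measured repeatedly in the same HEK293 wells (600 cells/well) during continuous compound exposure at 37 C. Each assay gives one read point: 0, 8, 16, 24, 32 or 40 h.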

[10] = A CellTox Green Cytotoxicity Assay to monitor cytotoxicity in HEK293 cells - 40 hour (AID 1224871); further: nearly all actives have a fitted effect of over 45% in size; further: potency means the concentration at half of the fitted maximal effect
Outline: as §1
On the % scale 0 is the no-effect control and ±100 the full control effect.

C=CCCCCCCCCC(=O)OCC
inactive: Potency [1] | outcome [2] | Potency [3] | outcome [4] | outcome [5] | Potency [6] | Potency [7]

CCCC(=O)O[C@]1(C(=O)CC)CC[C@H]2[C@@H]3CCC4=CC(=O)CC[C@]4(C)[C@H]3[C@@H](O)C[C@@]21C
inactive: Potency [1] | outcome [8] | outcome [5] | outcome [9] | Potency [7] | Potency [10]

CC(C(=O)O)c1cccc(Oc2ccccc2)c1 (stereo unspecified)
inactive: Potency [1] | outcome [2] | outcome [5] | Potency [6] | outcome [9] | Potency [7] | Potency [10]

CCOC(=O)c1cnc2c(cnn2CC)c1NN=C(C)C
inactive: Potency [1] | outcome [2] | outcome [5] | Potency [6] | outcome [9] | Potency [7]

NO
inactive: Potency [1] | outcome [2] | outcome [5] | Potency [6] | outcome [9] | Potency [7] | Potency [10]

NC(N)=NCCN1CCCCCCC1
inactive: activation (H2AX phosphorylation) [1] 0.429% [at 0.582 µM] | activity change, negative = cytotoxicity [2] 0.639% [at 0.582 µM] | activity, negative = inhibition [3] 12.8% [at 0.349 µM] | activity change, positive = activation [4] 7.2% [at 0.349 µM] | activity change, negative = cytotoxicity [5] 0.287% [at 0.29 µM] | activity change, negative = cytotoxic [6] -3.18% [at 0.29 µM] | cytotoxicity [9] 4.87% [at 0.29 µM] | activity change, negative = cytotoxic [7] 0.511% [at 0.29 µM] | cytotoxicity increase [10] 1.15% [at 0.29 µM]

CCNC(=O)[C@@H]1CCCN1C(=O)[C@H](CCCN=C(N)N)NC(=O)[C@H](CC(C)C)NC(=O)CNC(=O)[C@H](Cc1ccc(O)cc1)NC(=O)[C@H](CO)NC(=O)[C@H](Cc1c[nH]c2ccccc12)NC(=O)[C@H](Cc1cnc[nH]1)NC(=O)[C@@H]1CCC(=O)N1 ([pGlu]HWSYGLRP-NHEt)
inactive: Potency [1] | outcome [2] | Potency [3] | outcome [4] | outcome [5] | Potency [6] | outcome [9] | Potency [7] | Potency [10]

C[N+](C)(C)CCCCCCCCCC[N+](C)(C)C
inactive: Potency [1] | outcome [2] | outcome [5] | Potency [6] | outcome [9] | Potency [7] | Potency [10]

C=CN1CCCCCC1=O
inactive: Potency [1] | outcome [5] | Potency [6] | outcome [9] | Potency [7] | Potency [10]

NCCCC(N)(C(=O)O)C(F)F (stereo unspecified)
inactive: Potency [1] | outcome [2] | outcome [5] | Potency [6] | Potency [7] | Potency [10]

O=S(=O)(O)c1cc(O)c(O)c(S(=O)(=O)O)c1
inactive: outcome [8] | outcome [2] | outcome [5] | Potency [6] | outcome [9] | Potency [7] | Potency [10]

CC1=NS(=O)(=O)c2cc(Cl)ccc2N1
inactive: Potency [1] | outcome [5] | Potency [6] | outcome [9] | Potency [7] | Potency [10]

O=S(=O)(O)c1cccc2ccccc12
inactive: Potency [1] | Potency [3] | outcome [4] | outcome [5] | Potency [6] | outcome [9] | Potency [7] | Potency [10]

CN(C)C(=O)Oc1cccc([N+](C)(C)C)c1
inactive: Potency [1] | outcome [2] | outcome [5] | Potency [6] | outcome [9] | Potency [7] | Potency [10]

Cc1cccc(C)c1NC(=O)CC12CCCN1CCC2
inactive: outcome [8] | outcome [2] | Potency [3] | outcome [4] | outcome [5] | Potency [6] | outcome [9] | Potency [7] | Potency [10]

COc1cc(C(=O)NCc2ccc(OCCN(C)C)cc2)cc(OC)c1OC
inactive: Potency [1] | outcome [2] | outcome [5] | Potency [6] | outcome [9] | Potency [7] | Potency [10]

Nc1ccn([C@@H]2O[C@H](CO)[C@@H](O)C2O)c(=O)n1 (stereo partly specified)
inactive: outcome [8] | outcome [2] | Potency [3] | outcome [4] | outcome [5] | Potency [6] | Potency [7] | Potency [10]

CN1CCN(c2cc3c(nn2)Oc2ccccc2N3C)CC1
inactive: activation [8] 0.831% [at 15.8 µM] | activity change, negative = cytotoxicity [2] 0.295% [at 31.6 µM] | activity change, negative = cytotoxicity [5] -0.547% [at 15.8 µM] | activity change, negative = cytotoxic [6] 1.71% [at 15.8 µM] | cytotoxicity [9] -3.85% [at 15.8 µM] | activity change, negative = cytotoxic [7] 1.01% [at 15.8 µM] | cytotoxicity increase [10] -14.2% [at 15.8 µM]

CCC(C)(CN(C)C)OC(=O)c1ccccc1 (stereo unspecified)
inactive: Potency [1] | outcome [2] | outcome [5] | Potency [6] | outcome [9] | Potency [7] | Potency [10]

CC(=O)OCC(=O)[C@@]1(O)[C@H](C)C[C@H]2[C@@H]3CCC4=CC(=O)C=C[C@]4(C)[C@@]3(F)[C@@H](O)C[C@@]21C
inactive: Potency [1] | Potency [3] | outcome [4] | outcome [5] | Potency [6] | Potency [7] | Potency [10]

CC[N+](CC)(CC)CCOc1cccc(OCC[N+](CC)(CC)CC)c1OCC[N+](CC)(CC)CC
active: Potency [7] 23.9 µM
inactive: Potency [1] | Potency [6] | outcome [9] | Potency [10]

CC(=O)O[C@@]12CO[C@@H]1C[C@H](O)[C@@]1(C)C(=O)[C@H](O)C3=C(C)[C@@H](OC(=O)[C@H](O)[C@@H](NC(=O)OC(C)(C)C)c4ccccc4)C[C@@](O)([C@@H](OC(=O)c4ccccc4)[C@H]21)C3(C)C
active: Potency [6] 0.0477 µM
inactive: Potency [1] | outcome [5] | outcome [9] | Potency [7] | Potency [10]

CCCC[N+](C)(CCCC)CCCC
inactive: Potency [1] | outcome [5] | Potency [6] | outcome [9] | Potency [7] | Potency [10]

CCCn1cc[n+](C)c1C
active: Potency [7] 45 µM
inactive: Potency [1] | outcome [2] | Potency [6] | outcome [9] | Potency [10]

CCCCc1nc(Cl)c(CO)n1Cc1ccc(-c2ccccc2-c2nn[nH]n2)cc1
inactive: Potency [1] | outcome [5] | Potency [6] | outcome [9] | Potency [7] | Potency [10]

CC12CCC(C(=O)C1=O)C2(C)C (stereo unspecified)
inactive: outcome [8] | outcome [2] | outcome [5] | Potency [6] | outcome [9] | Potency [7] | Potency [10]

CC(=O)c1cnccn1
active: Potency [10] 16.2 µM
inactive: outcome [8] | outcome [2] | outcome [5] | Potency [6] | outcome [9] | Potency [7]
